According to PubChem BioAssay (NCATS):
Records with an inconclusive call do not appear. Entries that show only a call come without a potency. Values without a mark were called inactive. Active and inactive are the calls of the source. Calls follow the shape of the dose curve; as a rule, active = well fitted inhibition curve with a large enough effect; inconclusive = small, poorly fitted or top-dose-only effect; inactive = no such curve, though single readings can be large or run the other way. Peptide text beside a SMILES is read from it. * marks the point of attachment. Cbz = O=C(OCc1ccccc1)*; CH2F = FC*

Target: Retinaldehyde dehydrogenase 3 (Homo sapiens) (UniProt P47895)
Assay: qHTS for Inhibitors of the Aldehyde Dehydrogenase Family (ALDH1A3) Primary screen (AID 2061315)
Conditions: ALDH inhibition qHTS; series mostly up to 56 µM

Compound	Potency	activity change, negative = inhibition
CC1(O)CC(O)C2C(C(=O)O)=COC(OC3OC(CO)C(O)C(O)C3OC(=O)/C=C/c3ccc(O)cc3)C21 (stereo not given)	inactive	
COC1=CC(=O)CC(C)C12Oc1cc(OC)cc(O)c1C2=O (stereo not given)	inactive	
C/C(=C\CCC(C)(C)O)CCO[C@@H]1O[C@H](CO[C@@H]2O[C@@H](C)[C@H](O)[C@@H](O)[C@H]2O)[C@@H](O)[C@H](O)[C@H]1O	inactive	
CC1CCC2C(C(=O)O)=CC3CC(C)(C)CC132 (stereo not given)	inactive	
C=C(C)C1CCC2(C(=O)OC3OC(COC4OC(CO)C(O)C(O)C4O)C(OC4OC(C)C(O)C(O)C4O)C(O)C3O)CCC3(C(=O)O)C(CCC4C5(C)CCC(=O)C(C)(C)C5CCC43C)C12 (stereo not given)	inactive	
COc1c2c(c(C)c3c1C(=O)OC3)OC1(C)CC(O)C34OC(OC)(CCC3(C)C1C2)OC4(C)CO (stereo not given)	inactive	
C[C@@H]1C/C=C/C=C\C=C\C=C\[C@H](O[C@@H]2O[C@H](C)[C@@H](O)[C@H](N)[C@@H]2O)C[C@@H]2O[C@](O)(C[C@@H](O)C[C@H]3O[C@@H]3/C=C/C(=O)O1)C[C@H](O)[C@H]2C(=O)O	inactive	
COC(=O)CC[C@H](NC(=O)[C@H](CC(C)C)NC(=O)OCc1ccccc1)C(=O)N[C@@H](Cc1cnc[nH]1)C(=O)N[C@@H](CC(=O)OC)C(=O)CF (Cbz-LE(OMe)HD(OMe)-CH2F)		-9.94% [at 11.2 µM]
CCC(CCO[C@@H]1O[C@H](CO[C@H]2OC[C@](O)(CO)[C@H]2O)[C@@H](O)[C@H](O)[C@H]1O)C(C)(C)O (stereo not given in full)	inactive	
COc1cc(CCc2ccccc2)c(C(=O)O)c2c1CC(C(C)(C)O)O2 (stereo not given)	inactive	
CC1(CO)CC2C(O)C(=O)C3(CO)CC3(C)C2C1 (stereo not given)	inactive	
C=C1C(=O)O[C@@H]2C[C@@H](C)[C@]34C[C@]5(C(=O)O[C@H]6CC(C)=C([C@H](C)CCCO)[C@H](OC(=O)C(C)CC)[C@H]65)[C@@H](C(C)=C3C[C@@H]12)[C@H]4OC(C)=O (stereo not given in full)	inactive	
CC1=C2C[C@H]3O[C@@]3(C)CCC3O[C@@]3(C)C[C@@]2(O)OC1=O (stereo not given in full)	inactive	
COc1ccc(CC(=O)NCc2ccccc2-c2ccccc2C(=O)NCCc2cccnc2)cc1	inactive	
CC1=CC(=O)CC2C1(O)CCC(C)C21CC(c2ccoc2)OC1=O (stereo not given)	inactive	
CC[C@@H](C)[C@@H]1OC2(C=C[C@H]1C)C[C@@H]1C[C@H](C/C=C(\C)[C@H](O[C@H]3C[C@H](OC)[C@H](O[C@H]4C[C@H](OC)[C@H](NC(C)=O)[C@H](C)O4)[C@H](C)O3)[C@H](C)/C=C/C=C3\CO[C@H]4[C@H](O)C(C)=C[C@@H](C(=O)O1)[C@@]34O)O2 (stereo not given in full)	inactive	
C=C(COC(=O)C(O)C(O)CN)C12OC1C1(C)C(=CC2=O)C(O)C(O)CC1C (stereo not given)	inactive	
C/C=C/C1=CC2=CC(=O)C(C)(O)C(OC(=O)c3c(C)cc(O)cc3O)C2CO1 (stereo not given)	inactive	
CC(C)c1ccc(CC(=O)N2CCC[C@@H](c3cccc(OC(C)(C)C(=O)O)c3)C2)cc1	inactive	
CC(C)c1ccc2c(c1)[C@H](O)CC1[C@@](C)(C(=O)O)CCC[C@]21C (stereo not given in full)	inactive	
C=CC1(C)C=C2C(=O)OC(=O)C3=C(CCCC3(C)C)C2(O)CC1 (stereo not given)	inactive	
C=C1C(=O)OC2C(OC(=O)C=C(C)C)C(C)=C3C(=O)C=C(C)C3C(O)C12 (stereo not given)	inactive	
CCOC(=O)c1csc(Nc2ccc(Cl)cc2)n1	inactive	
CC(C)=CC[C@H]1O[C@]2(O)C([C@H]3CCC4[C@@]5(C)CC[C@H](O[C@@H]6O[C@H](CO)[C@H](O)[C@H](O[C@@H]7O[C@H](CO)[C@@H](O)[C@H](O)[C@H]7O)[C@H]6O[C@@H]6O[C@@H](C)[C@H](O)[C@@H](O)[C@H]6O)C(C)(C)C5CC[C@@]4(C)[C@]3(C)[C@H]2O)[C@@]1(C)O (stereo not given in full)	inactive	
CCC1OC(=O)C(C)CC(C)C(=O)/C(C)=C/C(C)C(=O)/C=C/C1(C)O (stereo not given)	inactive	
